Experimental data taken from PubChem BioAssay (Tox21).
Inconclusive results are not listed. Unmarked numbers belong to inactive results. The call rests on the fitted dose curve.

experiment: qHTS assay to identify small molecule agonists of the AP-1 signaling pathway - cell viability counter screen (AID 1159525); details: ME-180 (cervical carcinoma) AP-1-bla cells viability, ATP luminescence, 5 h; series mostly up to 76.8 µM; viability change, negative = cytotoxic: at the top concentration; further: nearly all actives have a fitted effect of over 55% in size
In short: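 Same-well cytotoxicity counter screen of the Tox21 10K library in ME-180 cells. The readout is ATP-dependent luminescence after 5 h compound treatment. Data are normalised to DMSO and tetra n-octyl ammonium bromide controls.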

Structure (SMILES) | viability change, negative = cytotoxic
C1COCO1 | -3.55%
O=S1OCCO1 | 1.67%
CNCCCC1c2ccccc2C=Cc2ccccc21 | -1.18% [at 35.3 µM]
NC(=O)Cn1c(=O)cc(CCN2CCN(c3nccc4sccc34)CC2)c2ccc(F)cc21 | -3.63%
O=C(N/N=C/c1ccc([N+](=O)[O-])o1)c1ccc(O)cc1 | 0.483% [at 35.3 µM]
CC(=O)Nc1ccccc1C | 0.625%
O=C(CCCN1CCC(O)(c2ccc(Br)cc2)CC1)c1ccc(F)cc1 | -7.83% [at 35.3 µM]
CCOC(=N)CC(=O)OCC | 1.91%
Cc1cc(C(=C2C=CC(=Nc3ccc(S(=O)(=O)O)cc3S(=O)(=O)O)C=C2)c2ccc(Nc3ccc(S(=O)(=O)O)cc3)cc2)ccc1N | 3.9% [at 35.3 µM]
CCCCC(CC)C(=O)OCCOCCOCCOCCOC(=O)C(CC)CCCC (stereo not given) | -4.2%
CN1CCN(CCCN2c3ccccc3Sc3ccc(S(=O)(=O)N(C)C)cc32)CC1 | -12.9% [at 35.3 µM]
CCCCN(CCCC)CCCOC(=O)c1ccc(N)cc1 | 9.13% [at 35.3 µM]
O=C(CCCCCCCCC#CI)Oc1ccccc1 | -0.851% [at 35.3 µM]
CSc1ccc(Oc2ccc(S(N)(=O)=O)cc2CN(C)C)cc1C | 2.38%
CN(C(=O)C(Cl)Cl)c1ccc(OC(=O)c2ccco2)cc1 | -3.14% [at 35.3 µM]
CC1CN(c2cc3c(cc2F)c(=O)c(C(=O)O)cn3-c2ccc(F)cc2F)CCN1 (stereo not given) | -6.8% [at 6.97 µM]
CCC(C(=O)OCCOCCN(CC)CC)c1ccccc1 (stereo not given) | 4.41% [at 35.3 µM]
C[C@@H]1C[C@H]2[C@@H]3CCC4=CC(=O)C=C[C@]4(C)[C@@]3(F)[C@@H](O)C[C@]2(C)[C@@]1(O)C(=O)CO | 0.423%
CCCCCCCCCCCC(=O)[O][Sn]([CH2]CCC)([CH2]CCC)[O]C(=O)CCCCCCCCCCC | -1.08% [at 35.3 µM]
COC(=O)[C@@H]1CC2=CC(=O)CC[C@]2(C)[C@@]23O[C@@H]2C[C@@]2(C)[C@@H](CC[C@@]24CCC(=O)O4)[C@H]13 | 8.18% [at 35.3 µM]

Structure (SMILES) | viability change, negative = cytotoxic
CC1CC(O)CC(C)(C)C1 (stereo not given) | -11.2%
CCOC(=O)/C=C/C(=O)O | 0.236%
CO/N=C1\CN(c2nc3c(cc2F)c(=O)c(C(=O)O)cn3C2CC2)CC1CN (stereo not given) | -8.17% [at 35.3 µM]
C=CC(=O)NCOCC(C)C | 3.2%
O=C(O)c1c(O)c(-c2ccccc2)nc2ccccc12 | -1.18% [at 35.3 µM]
CC(CCO)CCc1ccccc1 (stereo not given) | -3.69%
COc1ccc(CCC(=O)c2c(O)cc(O[C@@H]3O[C@H](CO)[C@@H](O)[C@H](O)[C@H]3O[C@@H]3O[C@@H](C)[C@H](O)[C@@H](O)[C@H]3O)cc2O)cc1O | 1.04%
COc1ccc(C(=O)c2cccc(O)c2)c(OC)c1 | -4.76%
N#C/C(=C1/SC[C@@H](c2ccc(Cl)cc2Cl)S1)n1ccnc1 | -7.74% [at 35.3 µM]
Cc1cc(O)c2c(O)c3c(O)cccc3cc2c1 | -2.37% [at 35.3 µM]
CCC(C)(C)C1CCC(O)CC1 (stereo not given) | -5.27%
Cc1ccccc1N1C(=O)c2cc(S(N)(=O)=O)c(Cl)cc2NC1C (stereo not given) | -10% [at 35.3 µM]
C/C=C(\C)C(=O)OCCC(C)CCC=C(C)C (stereo not given) | 6.18%
O=C(O)c1cccc(O)c1 | -13.2%
COc1cc2c(N3CCN(C(=O)Nc4ccc(OC(C)C)cc4)CC3)ncnc2cc1OCCCN1CCCCC1 | 2.13% [at 35.3 µM]
CCOC(=O)c1ccccc1C | -12.1%
CCCCCC=CCC=CCCCCCCCC(=O)OCC | 1.15% [at 35.3 µM]
C[N+](C)(C)CCOC(N)=O | 2.29% [at 35.3 µM]
CCCCC(=O)O[C@]1(C(=O)CO)CC[C@H]2[C@@H]3CCC4=CC(=O)CC[C@]4(C)[C@H]3[C@@H](O)C[C@@]21C | 2.05% [at 35.3 µM]
C=CCNc1nc(NCC=C)nc(N2CCN(C(c3ccc(F)cc3)c3ccc(F)cc3)CC2)n1 | 0.865% [at 35.3 µM]
